CYP2C9 inhib: blockers of cytochrome P450 2C9 activity – biochemical, luminescence, ADME assay, primary screen. P11712. CYP2C9 Supersomes, luciferin-H conversion. inhibition, % at 5 µM. actives 20% (n = 96,000);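 active = blocking of liver enzyme CYP2C9 beyond about 50% at 5 µM, limit read from the data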
PostGolgi yeast: phenotypic screen on post-Golgi transport, primary screen | actives 0.9% (n = 98,000) | AID 739, 2007 | inhibition, % at 10 µM | post-Golgi transport phenotypic cell assay;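 note: yeast cells grown in 1536-well plates; yeast grown about 18 h at 30C before absorbance read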
CYP2C19 act: human CYP2C19 activators, primary screen, biochemical, luminescence | Cytochrome P450 2C19 (Homo sapiens), P33261 | recombinant CYP2C19, luciferin-H EGE luminescence; active compounds read high; 0 = fully inhibited enzyme, 1 = untreated enzyme | activation factor at 5 µM | 96,000 tested, under 10 active | AID 1025, 2008;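 active = activation factor of at least 2 at 5 µM in the primary screen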;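 note: 0 = wells with 2.5 mM tranylcypromine and 1 = vehicle-only wells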
Target sequence (P33261 whole entry, looked up): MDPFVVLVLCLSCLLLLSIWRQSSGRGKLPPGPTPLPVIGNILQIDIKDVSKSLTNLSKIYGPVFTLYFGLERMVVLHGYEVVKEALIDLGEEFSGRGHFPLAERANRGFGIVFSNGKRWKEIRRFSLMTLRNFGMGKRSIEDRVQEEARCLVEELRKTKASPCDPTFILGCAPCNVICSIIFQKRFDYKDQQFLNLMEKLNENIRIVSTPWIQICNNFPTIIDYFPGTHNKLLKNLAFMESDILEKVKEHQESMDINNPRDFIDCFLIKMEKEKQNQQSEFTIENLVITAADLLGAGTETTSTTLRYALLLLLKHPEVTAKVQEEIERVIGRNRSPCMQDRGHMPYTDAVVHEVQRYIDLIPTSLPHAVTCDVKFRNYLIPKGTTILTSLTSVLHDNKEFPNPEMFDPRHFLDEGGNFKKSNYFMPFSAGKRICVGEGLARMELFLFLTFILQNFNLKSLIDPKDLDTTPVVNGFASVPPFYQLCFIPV
CYP2C19 inhib: blockers of cytochrome P450 2C19 activity – biochemical, luminescence, ADME assay, primary screen; CYP2C19 Supersomes, luciferin-H EGE luminescence, 30 min; inhibition, % at 5 µM; actives 21% (n = 96,000); AID 778, 2007;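 active = CYP2C19 inhibition above a set limit at 5 µM in the primary screen, cut at about 50% in these data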;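 note: plate controls were negative control wells for no effect and 2.5 mM tranylcypromine positive control for full effect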
CYP2C9 act: human CYP2C9 activators, primary screen, biochemical, luminescence; Cytochrome P450 2C9 (Homo sapiens), P11712; recombinant CYP2C9, luciferin-H conversion; active compounds read high; factor 1 = untreated enzyme, 0 = blocked; activation factor at 5 µM; actives 1.4% (n = 96,000); AID 1024, 2008;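 active = activation factor of 2 or more for CYP2C9 at a 5 µM dose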;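 note: 0 = sulfaphenazole-blocked wells and 1 = vehicle-only wells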
PostGolgi ctrl: growth inhibition of yeast control strain, primary screen, counter-screen for post-Golgi transport modulator project; efflux-deficient yeast background strain, growth absorbance A615, 16 h; inhibition, % at 10 µM; actives 5% (n = 98,000)
* marks the source's active call; other numbers are inactive results; . = not tested or not shown. Rows were chosen to be rich in hits. Some 32% of all compounds tested hit in one or more screens of this group. Cut-off read from the data, not from the text of the source, unless noted: active = inhibition above about 30%; inactive = the rest.

SMILES | CYP2C9 inhib | PostGolgi yeast | CYP2C19 act | CYP2C19 inhib | CYP2C9 act | PostGolgi ctrl
COc1ccc2cc(CN(CC3COCCO3)S(=O)(=O)c3ccc(Cl)cc3)c(=O)[nH]c2c1 (stereo unspecified) | 60* | 4 | 0.8 | 22 | 0.4 | 24
CCC(C)(C)n1nnnc1CN1CCC(c2nc3ccc(C)cc3[nH]2)CC1 | 66* | 2 | 0.5 | 47 | 0.3 | 1
CCOC(=O)c1ccc(NC(=O)CSc2nccn2C)cc1 | 9 | 1 | 0.4 | 60* | 0.9 | -5
CC(C)C(NC(=O)C1CCCCC1)C(=O)NC1CCN(Cc2ccccc2)CC1 (stereo unspecified) | -6 | -8 | 1 | 0 | 1.1 | -1
Cc1cc(=O)[nH]c(SCC(=O)c2ccc(C)c(C)c2)n1 | 46 | 87* | 0.7 | 30 | 0.5 | 3
COc1cccc(C(c2nnnn2Cc2ccco2)N2CCN(c3cccc(C)c3C)CC2)c1OC (stereo unspecified) | 70* | -5 | 0.4 | 56* | 0.3 | 20
Cc1cc(N2C(=O)CC(N3CCN(C(c4ccccc4)c4ccccc4)CC3)C2=O)no1 (stereo unspecified) | 98* | 4 | 0.2 | 78* | 0 | 3
Cc1nn(-c2ccccc2)c(Cl)c1/C=C/C(=O)c1ccccc1 | 66* | -8 | 0.3 | 70* | 0.3 | 25
COCC(=O)N(CCc1ccc(OC)cc1)Cc1nc2ccccc2c(=O)[nH]1 | 22 | -10 | 0.5 | 47 | 0.8 | -1
CCOC(=O)N1CCN(C(=O)c2ccc3c(=O)n(CCC4=CCCCC4)c(=O)[nH]c3c2)CC1 | 43 | -3 | 0.5 | 46 | 0.6 | 2
COc1ccc(C(CNC(=O)c2ccccc2C)N2CCCC2)cc1 (stereo unspecified) | 13 | -21 | 0.8 | 22 | 0.9 | 27
Cc1cccc(OCCCC(=O)NC(C)C)c1 | 4 | 3 | 0.7 | 31 | 1 | -2
CNc1nc(C)c(C(=O)OCC(=O)OC)s1 | 5 | -7 | 0.9 | 6 | 1 | 12
Cc1ccccc1CSc1nnc(C)c(=O)[nH]1 | 63* | 1 | 1.1 | -14 | 0.4 | -3
Clc1ccc(CN2CCN(c3ncnc4scc(-c5cccs5)c34)CC2)cc1 | 29 | 7 | 0.2 | 84* | 0.7 | 58*
O=C1c2cccc3c(O)ccc(c23)C(=O)N1Cc1ccccc1 | -51 | 30* | 0.4 | 64* | 1.5 | 23
Cc1cccc(C)c1NC(=S)NNc1ncc(C(F)(F)F)cc1Cl | 13 | 1 | 0.2 | 75* | 0.9 | 4
CCOC(=O)c1c(-c2ccsc2)csc1N | 24 | 6 | 0.4 | 63* | 0.8 | -3
CCOc1ccc(NC(=O)CCCOc2cc(=O)n(C)c3ccccc23)cc1 | 71* | 23 | 0.7 | 26 | 0.3 | 16
COc1ccc(NC(=O)c2c(Cl)n(C)c3ccccc23)cc1 | -126 | -7 | 0.9 | 13 | 2.3* | 14
COC(CN1C(=O)C(O)=C(C(C)=O)C1c1ccccn1)OC (stereo unspecified) | 15 | 7 | 0.9 | 7 | 0.8 | -3
CC(C)(C)C(=O)NC1CCN(S(=O)(=O)c2cccc(C(F)(F)F)c2)CC1 | -19 | 1 | 0.2 | 81* | 1.2 | 6
COc1ccc(C2C(C(=O)N3CCN(C)CC3)c3ccccc3C(=O)N2C2CCCCC2)cc1 (stereo unspecified) | 10 | 1 | 0.9 | 8 | 0.9 | 17
O=C(CSc1nc2ccccc2c(=O)n1-c1ccccc1)N1CCCC1 | 51* | 0 | 0.7 | 34 | 0.5 | 12
CC1=Nc2ncnn2C(c2ccccc2)/C1=N\O (stereo unspecified) | 8 | -2 | 0.9 | 9 | 0.9 | 7
SMILES | CYP2C9 inhib | PostGolgi yeast | CYP2C19 act | CYP2C19 inhib | CYP2C9 act | PostGolgi ctrl
CCOC(=O)c1cc(NC(=O)N(CC)CC)c(C)nc1C | 11 | 6 | 1 | -1 | 0.9 | 6
Cc1noc(C)c1CSc1nnc(-c2ccccc2F)n1CCc1ccccc1 | 23 | 11 | 0.6 | 39 | 0.8 | 24
Cc1ccc(-n2c(=O)[nH]cc(C(=O)Nc3ccc4c(c3)OCCO4)c2=O)cc1C | 12 | 0 | 1.1 | -5 | 0.9 | 5
Cc1cc(C(=O)N/N=C/c2ccccc2Br)no1 | -27 | -1 | 1.1 | -12 | 1.3 | 18
O=C(c1csc2c1CCCC2)N1CCN(c2ccccc2)CC1 | -102 | -4 | 0.9 | 14 | 2* | 8
CC1CCCN(C(=O)CCS(=O)(=O)Cc2ccccc2)C1 (stereo unspecified) | -11 | 0 | 0.9 | 13 | 1.1 | 19
O=c1[nH]c(SCc2n[nH]c(=S)n2-c2ccccc2)nc2ccccc12 | 80* | 2 | 0.3 | 73* | 0.2 | 14
C=CCN1CC(c2nc3ccccc3n2CCOc2ccccc2)CC1=O (stereo unspecified) | 73* | -5 | 0.4 | 60* | 0.3 | 0
Cc1cc2nc(SCCOC(=O)Nc3ccc(Cl)cc3)nc(C)c2cc1C | 0 | 1 | 0.8 | 16 | 1 | 15
CCN(CC)S(=O)(=O)c1cccc(-c2nnc(SCCOc3ccc(Cl)cc3)o2)c1 | -97 | -5 | 0.4 | 61* | 2* | 1
COCCNC(=O)c1ccccc1-c1nc(-c2ccccc2OC)no1 | 19 | 4 | 0.9 | 11 | 0.8 | 3
CCC(C)NC(=O)C(NS(=O)(=O)c1ccc2c(c1)c(=O)n(C)c(=O)n2C)c1ccccc1 (stereo unspecified) | 12 | 0 | 0.6 | 37 | 0.9 | 10
CCOC(=O)CN(C(=O)CNC(=O)c1ccco1)C(C(=O)NC1CCCCC1)c1cccc(OC)c1 (stereo unspecified) | 39 | . | 0.6 | 36 | 0.6 | .
O=C(O)CCCNS(=O)(=O)c1ccc(Br)s1 | 10 | -5 | 0.9 | 7 | 0.9 | -2
CCOC(=O)/C=c1\s/c(=C\c2c(OCC)ccc3ccccc23)c(=O)n1CC(=O)NCC1CCCO1 (stereo unspecified) | 70* | 0 | 0.1 | 93* | 0.3 | 11
COc1ccc(-c2nnc(SC(C)C(=O)Nc3nccs3)n2Cc2ccccc2)cc1OC (stereo unspecified) | 56* | -2 | 0.6 | 44 | 0.4 | 1
CN(C)C(=O)CN(c1ccc2c(c1)OCO2)S(C)(=O)=O | 4 | -3 | 0.8 | 18 | 1 | -9
CON1C(=O)CN(C(C)=O)C1c1ccc(Cl)cc1Cl (stereo unspecified) | -52 | -10 | 0.5 | 54* | 1.5 | 17
OC(COc1ccc(Br)cc1)CN1CCOCC1 (stereo unspecified) | 3 | -4 | 0.8 | 21 | 1 | 4
COc1cccc(CNC(=O)Nc2cccs2)c1 | 54* | 6 | 0.1 | 86* | 0.5 | 21
COc1ccc(CNc2ccc3c(c2)ncn3-c2ccccc2OC)cc1 | 54* | -4 | 0.5 | 52* | 0.5 | 0
CCOc1ccc(Cl)cc1S(=O)(=O)N1CCN(c2ccc(F)cc2)CC1 | -143 | 0 | 0 | 100* | 2.4* | 33*
